Laboratory results from PubChem BioAssay AID1532 (PCMD, 2009).
The campaign covered roughly 110,000 compounds. About 420 (0.38%) were called active. Cut-off read from the data, not from the text of the source: active = inhibition above about 30% (passing the limit was not always enough); inconclusive = no clear call, values can overlap the other calls. Only a selection was taken, and actives are over-represented in it overall.

Test system: RmlC (dTDP-4-dehydrorhamnose 3,5-epimerase) and RmlD (dTDP-4-dehydrorhamnose reductase), coupled enzyme assay
Assay: RmlC and RmlD coupled enzyme inhibitors, primary screen, biochemical, 384-well, compound mixtures, retest (AID 1532)
Details: 384-well mixture HTS, at 5.5 µM, stronger effect = higher value
[1] = measured here: mean retest inhibition

SMILES	inhibition	inhibition [1] [%]
N#CCc1c(C#N)c(N)nc(N2CCCC2)c1C#N	14.6% (inactive)	–
CN(C(=O)c1ccno1)c1nnc(-c2cccnc2)s1	11.4% (inactive)	–
Cc1ccc(NC(=O)N2CCSc3ccccc32)cc1	-8.05% (inactive)	–
CC(C)(C)n1nc(Cc2cccc3ccccc23)c(C#N)c1N	-12.7% (inactive)	–
CCO[C@@H]1OC(C(=O)N2CCOCC2)=C[C@H](C)[C@H]1CCCO	-9.82% (inactive)	–
COCc1cc(=O)[nH]c2cc(NC(=O)C(F)(F)F)c(C)cc12	39.2% (active)	46.2
CC(=O)n1cc([C@@H]2C=C(C(=O)N3CCN(Cc4ccc5c(c4)OCO5)CC3)O[C@H](OCc3ccc(CO)cc3)C2)c2ccccc21	5.68% (inactive)	–
CNC(=O)c1[nH]cnc1C(=O)N[C@@H](CC(C)C)C(=O)OCc1ccccc1	1.9% (inactive)	–
CCO[C@H]1OC(C(=O)N2CCN(Cc3ccccc3)CC2)=C[C@@H](c2cn(C(C)=O)c3ccccc23)[C@@H]1CCCO	77% (inactive)	8.54
CCOC(=O)/C=C/c1ccc(C(F)(F)F)cc1S(=O)(=O)NC(C)(C)C	32.4% (inactive)	-3.06
COC(C[C@@H]1O[C@@H]1C(=O)[C@H](C)OCc1ccccc1)OC	-11.7% (inactive)	–
c1ccc(-c2cn3cccnc3n2)cc1	70% (active)	81.6
COC(C[C@H](O)CC(=O)COCc1ccccc1)OC	-6.86% (inactive)	–
COc1cc(OC)c2ccc(=O)oc2c1C(CCN1CCN(c2ccccc2)CC1)c1ccc2c(c1)OCO2 (configuration not stated)	-3.48% (inactive)	–
CC(C)=CCC/C(C)=C/C(=O)O	2.81% (inactive)	–
COC(C[C@@H]1O[C@@H]1C(=O)[C@@H](C)OCc1ccccc1)OC	13.7% (inactive)	–
CC(C)(C)OC(=O)NCCCC1=CC2=CC(=O)C(C)(OC(=O)c3ccco3)C(=O)C2=CO1 (configuration not stated)	-13.3% (inactive)	–
CC(C)(C)CN1C(=O)C(=O)NC[C@H]1Cc1cccc2ccccc12	-1.48% (inactive)	–
COC(C/C=C/C(=O)[C@@H](C)OCc1ccccc1)OC	9.13% (inactive)	–
CN1CCCc2cc(C#N)c(=O)[nH]c21	48.2% (active)	113
C=CCOC(=O)C1=C[C@H](c2ccc(Br)cc2)C[C@H](OCCCCO)O1	–	3.33

SMILES	inhibition	inhibition [1] [%]
O=C1N[C@@H](Cc2ccccc2)C(=O)N2[C@@H]3N(S(=O)(=O)c4ccc(F)cc4)c4ccccc4[C@]3(Br)C[C@@H]12	-18.2% (inactive)	–
CCOC(=O)c1ccc(NC(=O)c2c(N)n(C)c(=O)[nH]c2=O)cc1	8.64% (inactive)	–
OCC[C@H]1C[C@H](O)[C@@H](O)[C@]2(CCCCO2)O1	7.31% (inactive)	–
O=C(NC1CC1)C1=C[C@H](c2c[nH]c3ccccc23)C[C@H](OCc2ccc(CO)cc2)O1	7.9% (inactive)	–
C[C@@H]1CC[C@]2(O[C@@H](CCO)C[C@H](O)[C@H]2O)O1	-20.2% (inactive)	–
Cc1cn(C)c(=O)n(C)c1=O	-2.57% (inactive)	–
NC(=O)CC(NC(=O)Cc1cccc2ccccc12)c1ccc(NCc2cc(F)ccc2F)c([N+](=O)[O-])c1 (configuration not stated)	-7.96% (inactive)	–
COc1ccc(CN2CC[C@H]3C=CC[C@@H](C(=O)N4CCOCC4)[C@H]3C2=O)cc1OC	7.97% (inactive)	–
C#CCOCCOCCOCCNc1nc(N2CCN(C(=O)[C@H](Cc3ccc(O)cc3)n3cc(C(N)CC(C)C)nn3)CC2)nc(N2CCN(C(=O)[C@H](CCC(=O)O)n3cc(C(N)[C@H](C)CC)nn3)CC2)n1 (some centres not stated)	7.73% (inactive)	–
CCCc1cc(=O)oc2c(C)c(O)c(CN3CCCCC3)cc12	125% (inactive)	66.6
C#CCNC(=O)C1=C[C@@H](c2ccccc2)[C@H](CCCO)[C@@H](OCC)O1	0.66% (inactive)	–
O=C1NC[C@@H](Cc2ccc(O)cc2)N(CCc2cccc(F)c2)C1=O	6.42% (inactive)	–
NC(=O)C1=C[C@H](c2csc3ccccc23)C[C@H](OCc2ccc(CO)cc2)O1	-63% (inactive)	–
CC(NC(=O)Nc1ccccc1)C(c1cccs1)N1CCN(c2ccccc2)CC1 (configuration not stated)	10.1% (inactive)	–
CNC(=O)c1[nH]cnc1C(=O)N[C@@H](CC(C)C)C(=O)OC(C)(C)C	-13.2% (inactive)	–
CCOC(=O)c1c(NC(=O)C(C)Sc2c[nH]c3ccccc23)sc2c1CCC2 (configuration not stated)	-9.18% (inactive)	–
CCn1c(=N)c(S(=O)(=O)c2ccc(F)cc2)cc2c(=O)n3ccccc3nc21	-13.4% (inactive)	–
O=C1CC2(CCCC2)Oc2ccc(Cl)cc21	2.74% (inactive)	–
C#Cc1ccc([C@@H]2C=C(C(=O)O)O[C@H](OCCCCO)C2)cc1	-5.63% (inactive)	–
CCOC(=O)C[C@H]1c2ccc(C(F)(F)F)cc2S(=O)(=O)N1c1ccccc1	-16.1% (inactive)	–
